Measurements as given in PubChem BioAssay AID652181 (The Scripps Research Institute Molecular Screening Center, 2013).

Each molecule was assayed on Hsp90 CT (assay: direct binding to Hsp90 C-terminal domain – biophysical, surface plasmon resonance, orthogonal assay for selective HSP90 inhibitor project, late-stage follow-up (AID 652181)). Conditions: Surface plasmon resonance binding to HSP90 domains, at 200 µM, stronger effect = higher value.

Row | Structure (SMILES) | binding
1 | CCOC(=O)c1csc(NC(=O)c2cc3ccccc3o2)n1 | 6.43
2 | COC(=O)c1ccccc1OCCCOc1ccc(C)cc1OC | 10.2
3 | CCOC(=O)C1=C(c2ccc(OC)cc2)C(=O)c2ccccc2C1=O | 11.2
4 | CC(=O)Nc1ccccc1OCC(=O)c1cc(C)n(Cc2cccs2)c1C | 10.6
5 | Cc1cc(NO)nc(-c2ccc(Br)cc2)n1 | 0.77
6 | Cc1c(-c2nc(-c3ccc(C(F)(F)F)cc3)no2)n(C)oc1=O | 7.47
7 | COc1ccccc1NC(=O)c1coc(=O)c(Br)c1 | 11.7
8 | Cc1c(-c2nc(-c3ccc(C(C)(C)C)cc3)no2)n(C)oc1=O | 4.46
9 | CCc1ccc(OCc2ccc(C(=O)OC)o2)cc1 | 6.78
10 | COc1cc(/C=N/Nc2ccc(Cl)c(C(=O)O)c2)ccc1OC(=O)c1ccc(F)cc1 | -4.19
